From PubChem
FBW7 act = human FBW7 E3 ligase activation, primary screen | Q969H0 | AlphaScreen FBW7–phospho-cyclin E peptide binding, activator screen | normalized activity (activation), % at 26.1 µM | 650,000 tested, 0.13% active | AID 1259310; in the data active = normalized activity above about 1.9%;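 also: purified mutant Fbw7 with reduced substrate affinity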
MITF primary = inhibitors of human MITF; O75030; 650,000 tested, 0.91% active; inhibition, % at 2.6 µM; AID 1259374; AlphaScreen MITF homodimerization, bead proximity signal; in the data active = inhibition above about 50%
Target sequence (O75030 whole entry, looked up): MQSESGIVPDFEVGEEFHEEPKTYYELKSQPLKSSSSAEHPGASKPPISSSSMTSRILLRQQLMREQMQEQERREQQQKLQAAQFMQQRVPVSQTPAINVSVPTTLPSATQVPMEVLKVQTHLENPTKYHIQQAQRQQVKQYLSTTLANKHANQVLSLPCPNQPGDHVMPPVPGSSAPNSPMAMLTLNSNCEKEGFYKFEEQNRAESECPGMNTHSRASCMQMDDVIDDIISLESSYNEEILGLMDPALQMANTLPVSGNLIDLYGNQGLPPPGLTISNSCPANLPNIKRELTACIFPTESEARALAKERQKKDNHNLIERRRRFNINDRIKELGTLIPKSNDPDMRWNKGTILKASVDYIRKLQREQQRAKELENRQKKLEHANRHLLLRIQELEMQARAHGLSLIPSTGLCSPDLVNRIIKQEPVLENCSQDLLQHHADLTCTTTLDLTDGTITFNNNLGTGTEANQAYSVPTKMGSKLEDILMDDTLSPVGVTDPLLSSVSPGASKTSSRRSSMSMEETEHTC
TEAD-YAP inh = TEAD-YAP interaction inhibition. inhibition, % at 9.12 µM. 640,000 tested, 1.4% active. HEK-TIYL cells, TEAD-Gal4/YAP UAS-luciferase luminescence. AID 1259422; in the data active = inhibition above about 32%
GPR151 ag = human GPR151 activation | activation, % at 11.2 µM | Q8TDV0 | AID 1508602 | PathHunter beta-arrestin GPR151 cells, luminescence | 650,000 tested, 1% active; in the data active = activation above about 4.9%
MITF confirm = human MITF inhibition, confirmation; shares compounds with MITF primary; AlphaScreen MITF homodimerization, biotin/His-MITF beads; inhibition, % at 2.6 µM; 4,700 tested, 16% active;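 active = inhibition above a cutoff derived from the DMSO control wells, cut at about 28% in these data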;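 also: inhibitors lower the bead chemiluminescence by keeping MITF from dimerizing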
AS interf DR = AlphaScreen optical interference, dose response counter-screen. shares compounds with MITF primary. AlphaScreen optical interference counterscreen, cell-free. IC50, µM. 480 tested, 6% active; call rule not given here
AS interf ctr = AlphaScreen optical interference, counter-screen; shares compounds with MITF primary; inhibition, % at 2.6 µM; LysRS AlphaScreen counterscreen, signal interference, triplicate; 4,700 tested, 7.6% active; AID 1259376;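 active = inhibition above a cutoff derived from the DMSO control wells, cut at about 30% in these data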
Of the large screens only hits and unclear results are named; the others gave an inactive call (follow-up assays come after a bar, where shown); ! = not active in a repeat. Hits are enriched below; roughly 3.4% of the tested compounds scored in any of these assays.

Cc1cc(NC2CCCCC2)nc(-c2ccccc2O)n1	MITF primary 79.5 | MITF confirm inactive | AS interf ctr inactive
Cc1cc2c(=O)n(CC(=O)N3CCN(c4cccc(Cl)c4)CC3)cnc2s1	none
COc1ccc(OC)c(NCc2nnc3n2CCCCC3)c1	none
Cn1cccc1CN1CCN(Cc2ccccc2)CC1	MITF primary 69.7 | MITF confirm inactive | AS interf ctr inactive
CSc1cccc(NC(=O)CN(c2ccc3c(c2)OCO3)S(C)(=O)=O)c1	none
CCOC(=O)c1cnc2ccc(C(=O)OC)cc2c1Nc1cccc(OC)c1	none
Cc1cc(S(=O)(=O)NC2CCCCC2)ccc1OCC(=O)NC(C)C	none
O=[N+]([O-])c1ccccc1CN1CCN(CCOCCO)CC1	MITF primary 62 | MITF confirm inactive | AS interf ctr inactive
O=[N+]([O-])c1cc([N+](=O)[O-])c2cc[nH]c2c1	MITF primary 69 | MITF confirm inactive | AS interf ctr inactive
CCCSc1nnc2c(n1)OC(c1ccc(F)cc1)Nc1ccccc1-2 (stereo unspecified)	none
O=C(c1ccccc1F)N1CCN(S(=O)(=O)c2ccc(F)cc2)CC1	MITF primary 63 | MITF confirm inactive | AS interf ctr inactive
CCOC(=O)CCNC(C)C1COc2ccccc2O1 (stereo unspecified)	MITF primary 51.1 | MITF confirm inactive | AS interf ctr inactive
O=C1c2cccc3c(Br)ccc(c23)C(=O)N1O	none
CCN1CCN(CCOc2ccc(Br)cc2C)CC1	MITF primary 57 | MITF confirm inactive | AS interf ctr inactive
CC(C)c1cc(NCCN(C)C)n2c(nc3ccccc32)c1C#N	none
COc1ccccc1NC(=S)NC(=O)c1ccccc1[N+](=O)[O-]	none
CC1(C)c2ssc(=S)c2-c2ccccc2N1C(=O)c1ccc([N+](=O)[O-])cc1	none
OC[C@H]1OC([S-])[C@H](O)[C@@H](O)[C@@H]1O.[Au+] (stereo partly specified)	MITF primary 85.8 | MITF confirm 72.9 | AS interf DR inactive | AS interf ctr inactive
Nc1nc2cc3sc(N)nc3cc2s1	none
CCOc1cccc(OCCN2CC(C)OC(C)C2)c1 (stereo unspecified)	MITF primary 53 | MITF confirm inactive | AS interf ctr inactive
COc1ccc(-c2[nH]nc3nc(-c4cc(OC)c(O)c(OC)c4)cc(C(=O)O)c23)cc1	MITF primary 69.8 | MITF confirm inactive | AS interf ctr inactive
CC(C)(NC=O)C(=O)NC(/C=C/c1ccc(Cl)cc1Cl)C(C)(C)C (stereo unspecified)	none
CCOC(=O)c1c(-c2ccc(OC)cc2)csc1NC(=O)CN1CCOCC1	MITF primary 70.8 | MITF confirm inactive | AS interf ctr inactive
CC1=NN(c2ccc(C(=O)O)c(N)c2)C(=O)C1	MITF primary 68 | MITF confirm 54 | AS interf DR inactive | AS interf ctr inactive
O=c1n(CN2CCCC(O)C2)nc2c3ccccc3ncn12 (stereo unspecified)	none
N#C/C(=C\c1ccc(/C=C(\C#N)c2nn(CCO)c(N)c2C#N)cc1)c1nn(CCO)c(N)c1C#N	none
Cc1ccccc1CN1CCN(S(=O)(=O)c2ccc(Cl)cc2)CC1	MITF primary 53 | MITF confirm inactive | AS interf ctr inactive
Cc1nn(C)c(C)c1-c1ncc(C(=O)NC2CCN(Cc3ccccc3)CC2)s1	none
O=[N+]([O-])c1ccc(O)c2ncccc12	MITF primary 73 | MITF confirm 83 | AS interf ctr 101
CCOC(=O)c1c(NC(=O)c2ccccc2[N+](=O)[O-])sc(C)c1CC	none
CC(NC(=O)CN(C)CC(=O)Nc1ccccc1Br)c1ccccc1 (stereo unspecified)	MITF primary 65.6 | MITF confirm inactive | AS interf ctr inactive
CC(C(=O)NC12CC3CC(CC(C3)C1)C2)N(C)CCOc1ccccc1 (stereo unspecified)	MITF primary 50.8 | MITF confirm inactive | AS interf ctr inactive
COc1cc2c(cc1NC(=O)C1CCCN1S(=O)(=O)c1ccc3ccccc3c1)oc1ccccc12 (stereo unspecified)	none
CCNC(=O)/C(=C/c1ccc(Br)cc1)NC(=O)c1ccccc1	none
CSc1nc2ccc3nc(NC(=O)C(c4ccccc4)c4ccccc4)sc3c2s1	none
CN(C)CCN(C(=O)CCl)C1CCS(=O)(=O)C1 (stereo unspecified)	none
CCOC(=O)c1sc(NC(=O)c2cccc(C)c2OC)c(C#N)c1C	none
COc1ccccc1CN1CCN(Cc2ccco2)CC1	MITF primary 77.4 | MITF confirm inactive | AS interf ctr inactive
COc1ccc(-c2cc(C(F)(F)F)nc(S(=O)(=O)CCCC(=O)Nc3ccc(F)c(Cl)c3)n2)cc1OC	MITF primary 76 | MITF confirm inactive | AS interf ctr inactive
CCN(CC)CCCNC(=O)c1[nH]c(C)c(C(=O)NC2CCCCC2)c1C	MITF primary 90 | MITF confirm inactive | AS interf ctr inactive
COc1ccc(N(CC(=O)Nc2cccc(Cl)c2C)S(C)(=O)=O)cc1OC	none
CC(=O)N1CCc2cc(Br)cc(S(=O)(=O)Nc3cccc(Cl)c3)c21	none
O=C(OC1CCCC1=O)c1ccc(Cl)c(S(=O)(=O)N2CCOCC2)c1 (stereo unspecified)	MITF primary 66 | MITF confirm 51 | AS interf DR inactive | AS interf ctr inactive
O=C(Nc1nc(-c2ccccn2)cs1)C12CC3CC(CC(O)(C3)C1)C2	MITF primary 54.5 | MITF confirm 60.9 | AS interf ctr 100.3
O=C(Nc1ccc(Br)cc1F)c1cnccn1	none
NS(=O)(=O)c1ccc(CNc2ccc3ncc(-c4cccc5cccnc45)n3n2)cc1	none
O=[N+]([O-])c1ccccc1CN1CCCCCCC1	none
